Assay [1] is described as follows: NCI Yeast Anticancer Drug Screen. Data for the rad50 strain (AID 155).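 Further: 0% = growth of vehicle-only cultures of the same strain.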 Conditions: S. cerevisiae rad50 strain growth inhibition, hits give high values. Summed up:
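Vehicle-treated cultures provide the reference for the growth inhibition reported for compound-exposed, repair-deficient yeast.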

Assay [2] can be described thus: NCI Yeast Anticancer Drug Screen. Data for the mec2-1 strain (AID 157). Conditions: S. cerevisiae mec2-1 strain, hits give high values. In a few lines: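 Test agents were screened against the mec2-1 yeast strain, with defined DNA repair or cell cycle alteration. Growth was scored as inhibition against vehicle-only controls.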
The nature of assay [3]: NCI Yeast Anticancer Drug Screen. Data for the sgs1 mgt1 strain (AID 161).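 Further: 0% = growth of cultures given vehicle only.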 Particulars: S. cerevisiae sgs1 mgt1 strain, hits give high values. Summed up: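 Mutant yeast exposed to compound; growth scored against vehicle-only wells.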
Assay [4] in a line: NCI Yeast Anticancer Drug Screen. Data for the cln2 rad14 strain (AID 165).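 Further: 0% = growth equal to vehicle treated cultures.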 Conditions: S. cerevisiae cln2 rad14 strain, hits give high values. Summed up:
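Growth of compound-exposed yeast (cln2 rad14 genotype) measured and expressed as inhibition relative to vehicle.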

The nature of assay [5]: NCI Yeast Anticancer Drug Screen. Data for the bub3 strain (AID 167). Particulars: S. cerevisiae bub3 mutant strain, hits give high values. Summed up: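 Mutant yeast screening strain plus compound; vehicle-treated cultures serve as the 0% inhibition reference.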
Assay [6] is described as follows: NCI Yeast Anticancer Drug Screen. Data for the mlh1 rad18 strain (AID 175). Particulars: S. cerevisiae mlh1 rad18 strain growth inhibition, hits give high values. In a few lines: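 In this whole-cell yeast screen, a strain with altered DNA damage repair is challenged with compound, and its growth is measured against matched vehicle-treated controls.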
The mark [7] stands for this setting: at 5.0 µM (retest, dose inferred, filed as 0.5).
Where [8] appears, read: at 50.0 µM (retest, dose inferred, filed as 5.0).

Structures are written as SMILES. About 79,000 compounds went through this panel and 15% of them were active in at least one assay; those are over-represented in the sample as a whole. Unmarked numbers belong to inactive results. Calls of active or inactive are those of the source. No stated cut-off is given here; in the data, active means growth inhibition above about 70%; inactive means the rest.

As to `Nc1ccccc1Sc1ccc(F)cc1[N+](=O)[O-]`, the growth inhibition in assay [1] (setting [7]) is -6%; in assay [1] (setting [8]), 85% (active); in assay [1] (at 50.0 µM) it was 71% (active); in assay [2] (setting [7]), -19%; in assay [2] (setting [8]) it was 26%; in assay [2] (at 50.0 µM), 89.8% (active). The growth inhibition in assay [3] (setting [7]) is 2%; in assay [3] (setting [8]) it was 76% (active); in assay [3] (at 50.0 µM) it was 89.1% (active); in assay [4] (setting [7]), -6%; in assay [4] (setting [8]), 59%; in assay [4] (at 50.0 µM) it was 72.3% (active). For the same compound, the growth inhibition was -3% in assay [5] (setting [7]); 85% (active) in assay [5] (setting [8]); 88.8% (active) in assay [5] (at 50.0 µM); -4% in assay [6] (setting [7]); 93% (active) in assay [6] (setting [8]); 88.5% (active) in assay [6] (at 50.0 µM).
On to `Cc1c(Cl)ccc2c(C(O)CNCc3ccccc3)cc(-c3ccc(Cl)cc3)nc12` (centres undefined), for which the growth inhibition was 44% in assay [1] (setting [7]); 95% (active) in assay [1] (setting [8]); 98.5% (active) in assay [1] (at 50.0 µM); 58% in assay [2] (setting [7]); 95% (active) in assay [2] (setting [8]); 91% (active) in assay [2] (at 50.0 µM). Besides, the growth inhibition in assay [3] (setting [7]) is 66%; in assay [3] (setting [8]), 92% (active); in assay [3] (at 50.0 µM), 97.1% (active); in assay [4] (setting [7]), 17%; in assay [4] (setting [8]), 94% (active); in assay [4] (at 50.0 µM), 93.8% (active). Moreover, the growth inhibition in assay [5] (setting [7]) was 26%; in assay [5] (setting [8]) it was 95% (active); in assay [5] (at 50.0 µM), 12.1%; in assay [6] (setting [7]) it was 59%; in assay [6] (setting [8]) it was 95% (active); in assay [6] (at 50.0 µM) it was 96.5% (active).
For `O=Cc1cc(-c2ccccc2)n(-c2ccccc2)c1-c1ccccc1`, the growth inhibition in assay [1] (setting [7]) is 18%; in assay [1] (setting [8]), 18%; in assay [1] (at 50.0 µM), 64.3%; in assay [2] (setting [7]), 2%; in assay [2] (setting [8]), -3%; in assay [2] (at 50.0 µM), 22.2%. The growth inhibition in assay [3] (setting [7]) was -6%; in assay [3] (setting [8]), 16%; in assay [3] (at 50.0 µM), 63%; in assay [4] (setting [7]), -6%; in assay [4] (setting [8]), 27%; in assay [4] (at 50.0 µM), 0%. Also, the growth inhibition is 0% in assay [5] (setting [7]); 9% in assay [5] (setting [8]); 35.9% in assay [5] (at 50.0 µM); -1% in assay [6] (setting [7]); 16% in assay [6] (setting [8]); 47.3% in assay [6] (at 50.0 µM).
In the case of `CCOCCOC(=O)C(C)O` (centres undefined), the growth inhibition is 9% in assay [1] (setting [7]); -1% in assay [1] (setting [8]); 9.25% in assay [1] (at 50.0 µM); -1% in assay [2] (setting [7]); -3% in assay [2] (setting [8]); 27.1% in assay [2] (at 50.0 µM). Moreover, the growth inhibition in assay [3] (setting [7]) is -2%; in assay [3] (setting [8]) it was 3%; in assay [3] (at 50.0 µM), -3.1%; in assay [4] (setting [7]), 5%; in assay [4] (setting [8]), 2%; in assay [4] (at 50.0 µM), 45.3%. Moreover, the growth inhibition is 6% in assay [5] (setting [7]); 14% in assay [5] (setting [8]); 9.25% in assay [5] (at 50.0 µM); 7% in assay [6] (setting [7]); -2% in assay [6] (setting [8]); -7.1% in assay [6] (at 50.0 µM).
`ClC1(Cl)c2ccccc2-c2ccccc21`: the growth inhibition in assay [1] (setting [7]) is -147%; in assay [1] (setting [8]), -36%; in assay [1] (at 50.0 µM) it was 7.55%; in assay [2] (setting [7]), -51%; in assay [2] (setting [8]), -40%; in assay [2] (at 50.0 µM), -4.1%. The growth inhibition was -59% in assay [3] (setting [7]); -49% in assay [3] (setting [8]); -7.05% in assay [3] (at 50.0 µM); -55% in assay [4] (setting [7]); -54% in assay [4] (setting [8]); 43.4% in assay [4] (at 50.0 µM). In addition, the growth inhibition in assay [5] (setting [7]) was -67%; in assay [5] (setting [8]), -55%; in assay [5] (at 50.0 µM), -21%; in assay [6] (setting [7]), -115%; in assay [6] (setting [8]), -79%; in assay [6] (at 50.0 µM), -2.85%.
As to `O=C1CCCC2c3ccccc3NC12` (centres undefined), the growth inhibition is -147% in assay [1] (setting [7]); -137% in assay [1] (setting [8]); 1.85% in assay [1] (at 50.0 µM); -50% in assay [2] (setting [7]); -57% in assay [2] (setting [8]); 34.6% in assay [2] (at 50.0 µM). Besides, the growth inhibition in assay [3] (setting [7]) is -64%; in assay [3] (setting [8]), -64%; in assay [3] (at 50.0 µM) it was -2%; in assay [4] (setting [7]), -51%; in assay [4] (setting [8]) it was -56%; in assay [4] (at 50.0 µM) it was 78.7% (active). Moreover, the growth inhibition in assay [5] (setting [7]) was -68%; in assay [5] (setting [8]) it was -75%; in assay [5] (at 50.0 µM), -17.9%; in assay [6] (setting [7]), -139%; in assay [6] (setting [8]) it was -111%; in assay [6] (at 50.0 µM) it was 9.5%.
For the compound `Cc1ccc2c(c1)SSc1ccc(C)cc1SS2`, the growth inhibition in assay [1] (setting [7]) was 78% (active); in assay [1] (setting [8]), 92% (active); in assay [1] (at 50.0 µM) it was 81% (active); in assay [2] (setting [7]), 42%; in assay [2] (setting [8]), 94% (active); in assay [2] (at 50.0 µM) it was 27.9%. The growth inhibition in assay [3] (setting [7]) is 35%; in assay [3] (setting [8]) it was 94% (active); in assay [3] (at 50.0 µM) it was 75.7% (active); in assay [4] (setting [7]), 84% (active); in assay [4] (setting [8]) it was 91% (active); in assay [4] (at 50.0 µM), 55.5%. Also, the growth inhibition was 79% (active) in assay [5] (setting [7]); 93% (active) in assay [5] (setting [8]); 73.2% (active) in assay [5] (at 50.0 µM); 66% in assay [6] (setting [7]); 93% (active) in assay [6] (setting [8]); 64.8% in assay [6] (at 50.0 µM).
`CCCCCCCCCCCC(=O)N(CCOC(=O)c1ccco1)CCOC(=O)c1ccco1`: the growth inhibition in assay [1] (setting [7]) is 46%; in assay [1] (setting [8]) it was 96% (active); in assay [1] (at 50.0 µM), 99% (active); in assay [2] (setting [7]), 43%; in assay [2] (setting [8]), 99% (active); in assay [2] (at 50.0 µM) it was 99% (active). Also, the growth inhibition was 31% in assay [3] (setting [7]); 98% (active) in assay [3] (setting [8]); 99.2% (active) in assay [3] (at 50.0 µM); 29% in assay [4] (setting [7]); 98% (active) in assay [4] (setting [8]); 98.5% (active) in assay [4] (at 50.0 µM). Moreover, the growth inhibition in assay [5] (setting [7]) is 34%; in assay [5] (setting [8]) it was 96% (active); in assay [5] (at 50.0 µM), 97.8% (active); in assay [6] (setting [7]), 34%; in assay [6] (setting [8]) it was 97% (active); in assay [6] (at 50.0 µM), 98.8% (active).
For `CCc1c(C)[nH]c2c([N+](=O)[O-])cccc12`, the growth inhibition was 5% in assay [1] (setting [7]); 29% in assay [1] (setting [8]); 95.2% (active) in assay [1] (at 50.0 µM); 8% in assay [2] (setting [7]); -14% in assay [2] (setting [8]); 94.5% (active) in assay [2] (at 50.0 µM). Further, the growth inhibition is -3% in assay [3] (setting [7]); -1% in assay [3] (setting [8]); 95.2% (active) in assay [3] (at 50.0 µM); -13% in assay [5] (setting [7]); 3% in assay [5] (setting [8]); 96% (active) in assay [5] (at 50.0 µM). Further, the growth inhibition in assay [6] (setting [7]) was 1%; in assay [6] (setting [8]) it was 27%; in assay [6] (at 50.0 µM) it was 94.8% (active).
For `CCC(C)(C)c1ccc(OC(=O)C(C)OC(C)=O)cc1` (centres undefined), the growth inhibition in assay [1] (setting [7]) was 12%; in assay [1] (setting [8]), 33%; in assay [1] (at 50.0 µM), 82% (active); in assay [2] (setting [7]) it was -5%; in assay [2] (setting [8]), 48%; in assay [2] (at 50.0 µM), 84.9% (active). In addition, the growth inhibition in assay [3] (setting [7]) is 0%; in assay [3] (setting [8]), 68%; in assay [3] (at 50.0 µM), 88% (active); in assay [5] (setting [7]), -5%; in assay [5] (setting [8]), 53%; in assay [5] (at 50.0 µM), 87.2% (active). Moreover, the growth inhibition was -10% in assay [6] (setting [7]), 46% in assay [6] (setting [8]) and 86.7% (active) in assay [6] (at 50.0 µM).

For the origin of these results see PubChem BioAssay (NCI).
